TCR activator: activates T cell receptor signaling | primary human leukocytes, anti-CD3, IL-2 HTRF, 48 h | Potency, µM (highest dose often 9.22 µM), usual class: activators | 330,000 tested, under 10 active
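Readout: HTRF IL-2, Eu-cryptate/d2 antibody pair, 320nm excitation, 665nm emission. Stimulus: a-CD3 beads, no co-stimulation. Cells: primary human leukocytes. Exposure: 48 hr with compound.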
Tb PFK inh-1: inhibitors of T. brucei phosphofructokinase; T. brucei PFK, ADP-Glo luminescence; AID 485367; hit rate 0.17% among 330,000; Potency, µM (top dose mostly 57.5 µM), hits mostly inhibitors; further: nearly all actives have a fitted effect of over 60% in size
Target sequence (O15648 whole entry, looked up): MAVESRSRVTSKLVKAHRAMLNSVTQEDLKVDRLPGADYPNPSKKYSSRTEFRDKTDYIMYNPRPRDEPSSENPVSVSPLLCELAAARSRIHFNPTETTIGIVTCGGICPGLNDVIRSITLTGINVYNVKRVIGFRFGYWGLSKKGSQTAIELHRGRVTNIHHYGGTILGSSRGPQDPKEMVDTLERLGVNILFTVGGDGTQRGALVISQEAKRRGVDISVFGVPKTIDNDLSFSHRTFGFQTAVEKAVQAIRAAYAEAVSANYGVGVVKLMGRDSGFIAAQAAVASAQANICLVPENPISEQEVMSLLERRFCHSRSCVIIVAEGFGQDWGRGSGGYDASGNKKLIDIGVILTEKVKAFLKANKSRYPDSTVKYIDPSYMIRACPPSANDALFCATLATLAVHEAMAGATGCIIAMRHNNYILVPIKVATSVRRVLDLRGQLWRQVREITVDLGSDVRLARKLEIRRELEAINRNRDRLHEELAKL
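ADP-Glo luminescence quantified ADP after 45 min at room temperature, with 1.25 nM T. brucei PFK, 0.1 mM ATP and 0.5 mM fructose-6-phosphate in pH 8.0 TEA buffer. qHTS titrations up to 57 µM; curves classified by quality.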
CCT modulator: modulators of cytosolic chaperonin (CCT/TRiC) activity. purified chaperonin ATPase assay, HTRF ADP detection, 30 min. activity change, % (concentration not given with the values), hits read low. hit rate 0.3% among 360,000. AID 651819; in the data active means activity change below about -30%
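TRiC (40 or 20 nM final, by batch activity) in 30 mM Tris pH 7.4, 100 mM KCl, 5 mM MgCl2, 1 mM DTT was treated with compound at 76 uM single dose, then 10 uM ATP, 30 min at 37 °C. ADP was read by HTRF Transcreener.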
BCR signal inh: chronic active BCR signaling inhibition | ABC-DLBCL IkBa-CBG/CBR reporter, luminescence ratio, 4 h | Potency, µM (highest dose often 46.1 µM), usual class: inhibitors | hit rate 0.05% among 340,000 | AID 493014; active means well fitted inhibition curve with a large enough effect in the signal ratio, with a control signal flat, not every such curve was filed as active; inconclusive means small, poorly fitted or top-dose-only effect, or effect the other way, or a change in a side signal; the % refers to the signal ratio
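TMD8 ABC-DLBCL cells carrying doxycycline-inducible green luciferase fused to IkappaBalpha plus unfused red luciferase were exposed to compounds (up to 46 uM) for 4 hrs at 37C. Activity came from the overlap-corrected green/red luminescence ratio.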
ASM inhibitor: human S-ASM enzyme inhibition; placental ASM, HMU-PC fluorogenic substrate, 60 min; Potency, µM (top dose mostly 57.5 µM), most hits filed as inhibitors; hit rate 0.006% among 340,000
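qHTS format. ASM enzyme prepared from human placenta hydrolyses the fluorogenic substrate HMU-PC0 (9 uM final) over 60 min at 37 °C after a 10 min compound preincubation.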
Tb PFK KinaseGlo: orthogonal confirmation of T. brucei phosphofructokinase inhibitors | shares compounds with Tb PFK inh-1 | Tb PFK enzyme, ATP depletion, Kinase-Glo Plus luminescence | Potency, µM (highest dose often 57.5 µM) | hit rate 47% among 1,100 | AID 504636; calls by dose curve; further: nearly all actives have a fitted effect of over 60% in size
Tb PFK inh-2: T. brucei PFK enzyme inhibition, hit validation; hit rate 41% among 1,100; shares compounds with Tb PFK inh-1; purified T. brucei PFK, ADP-Glo luminescence, 45 min; Potency, µM (series often up to 57.5 µM), most hits filed as inhibitors; further: nearly all actives have a fitted effect of over 60% in size
Large screens that a line does not name were inactive (follow-up assays come after a bar, where shown). An excerpt weighted towards active compounds, which were near 0.49% of everything screened. Unless noted, the call rests on the fitted dose curve; in most records, active means well fitted curve in the direction sought with a large enough effect; inconclusive means small, poorly fitted or top-dose-only effect, or another doubt; inactive means no such curve, though single readings can be large; an effect the other way counts as inactive or inconclusive.

CC(=O)Nc1ccc(CC(=O)N2CCN(Cc3ccccc3)CC2)cc1	none
O=C(NNC(=S)Nc1ccccc1)C1CCCCC1	BCR signal inh inconclusive
CCN1CCN(C(=O)COc2ccc(S(=O)(=O)Nc3ccc(Cl)cc3)cc2)CC1	none
C=CCN1C(=O)NC(=O)/C(=C/c2ccoc2)C1=O	none
Cc1cc(C)cc(N2C(=O)NC(=O)/C(=C\C=C\c3ccco3)C2=O)c1	Tb PFK inh-1 inconclusive, BCR signal inh inconclusive | Tb PFK KinaseGlo 10.7µM | Tb PFK inh-2 21.3µM
O=c1[nH]c2ccsc2c(=O)n1-c1ccc(F)c(Cl)c1	Tb PFK inh-1 inconclusive | Tb PFK KinaseGlo inactive | Tb PFK inh-2 inactive
CN1C(=O)C(O)N=C(c2ccccc2)c2ccccc21 (stereo not drawn)	BCR signal inh inconclusive
c1cncc(CNCCN2CCNCC2)c1	none (no result: Tb PFK inh-1, BCR signal inh)
NP(=O)(Nc1ccccc1)Nc1ccccc1	none (no result: Tb PFK inh-1, BCR signal inh)
Cc1ccc(NC(=O)c2ncn(CCCNCCN3CCOCC3)n2)cc1C	none (no result: Tb PFK inh-1, BCR signal inh)
CN(C)CCn1nnnc1SCC1=C(C(=O)O)N2C(=O)[C@@H](NC(=O)Cc3csc(N)n3)[C@H]2SC1	Tb PFK inh-1 12µM | Tb PFK KinaseGlo inactive | Tb PFK inh-2 inactive
Cc1nc2cc(NC(=O)COc3ccc(C#N)cc3)ccc2n1-c1ccccc1	Tb PFK inh-1 21.3µM (no result: TCR activator) | Tb PFK KinaseGlo inconclusive | Tb PFK inh-2 inconclusive
CC1=C(C(=O)O)N2C(=O)C(NC(=O)CCCC(=O)O)C2SC1 (stereo not drawn)	BCR signal inh inconclusive
CCN(CC)C(=O)c1ccc(NC(=S)NC(=O)CCc2ccccc2)cc1	none
Cc1cccc(NC(=O)C2CCCN2C(=O)Oc2ccccc2)c1C (stereo not drawn)	BCR signal inh inconclusive
Cc1ccnc(NS(=O)(=O)c2ccc(NC(=O)Cc3ccc(Br)cc3)cc2)n1	Tb PFK inh-1 inconclusive | Tb PFK KinaseGlo 21.3µM | Tb PFK inh-2 inconclusive
CNCc1ccccc1Sc1cc(O)ccc1O	Tb PFK inh-1 inconclusive, BCR signal inh inconclusive | Tb PFK KinaseGlo 3.38µM | Tb PFK inh-2 8.49µM
O=C1C2C3C=CC(CO)(O3)C2C(=O)N1c1ccccc1-c1ccccc1 (stereo not drawn)	Tb PFK inh-1 21.3µM, BCR signal inh inconclusive (no result: TCR activator) | Tb PFK KinaseGlo 23.9µM | Tb PFK inh-2 inconclusive
CCCN(CCC)CCCNS(=O)(=O)c1ccc2c(c1)oc(=O)n2C	BCR signal inh inconclusive
N#Cc1cccc(NC(=O)COC(=O)c2cccc(N3C(=O)c4ccccc4C3=O)c2)c1	Tb PFK inh-1 inconclusive, BCR signal inh inconclusive | Tb PFK KinaseGlo inconclusive | Tb PFK inh-2 inconclusive
CC(C)(C)NC(=S)N1Cc2ccccc2-n2nncc2C1	none (no result: TCR activator, Tb PFK inh-1, BCR signal inh, ASM inhibitor)
Cc1ccc(Cc2cnc(NC(=O)CN3CCOCC3)s2)cc1Cl	Tb PFK inh-1 inconclusive | Tb PFK KinaseGlo 23.9µM | Tb PFK inh-2 30.1µM
CN(CC(=O)Nc1ccccc1C(F)(F)F)C(=O)Cn1c(=O)oc2ccccc21	BCR signal inh inconclusive (no result: ASM inhibitor)
Cc1ccc(-n2c(/C=C/c3cc(Br)cs3)nc3ccccc3c2=O)cc1C	none (no result: TCR activator, Tb PFK inh-1, CCT modulator, ASM inhibitor)
Nc1ccc(-c2ccc(N)cc2)cc1	none (no result: Tb PFK inh-1, BCR signal inh)
NS(=O)(=O)c1ccc(N/N=C/c2ccc(O)c(O)c2O)c([N+](=O)[O-])c1	Tb PFK inh-1 inconclusive | Tb PFK KinaseGlo inconclusive | Tb PFK inh-2 inconclusive
O=C(Cc1ccc(Cl)c(Cl)c1)Nc1ccc(S(=O)(=O)Nc2ncccn2)cc1	Tb PFK inh-1 2.39µM | Tb PFK KinaseGlo 0.849µM | Tb PFK inh-2 1.9µM
Cc1cc2c(cc1[N+](=O)[O-])NC(CNC(C)C)CC2 (stereo not drawn)	Tb PFK inh-1 12µM | Tb PFK KinaseGlo 26.9µM | Tb PFK inh-2 16.9µM
O=C(Cc1ccc(Cl)c(Cl)c1)NNC(=S)NCC1CCCO1 (stereo not drawn)	Tb PFK inh-1 inconclusive | Tb PFK KinaseGlo 21.3µM | Tb PFK inh-2 inconclusive
CN1CCN(C(=O)COc2ccc(S(=O)(=O)Nc3ccc(Cl)cc3)cc2)CC1	none (no result: TCR activator, Tb PFK inh-1, BCR signal inh, ASM inhibitor)
O=C(CCl)NCC1CCCO1 (stereo not drawn)	none
Cc1cc(C(=O)OC(C)C(=O)Nc2ccccc2)c(C)n1C1CC1 (stereo not drawn)	none (no result: TCR activator, Tb PFK inh-1, BCR signal inh, ASM inhibitor)
CCc1ccc(N2C(=O)NC(=O)/C(=C\C=C\c3ccco3)C2=O)cc1	Tb PFK inh-1 inconclusive | Tb PFK KinaseGlo inconclusive | Tb PFK inh-2 inconclusive
CCCCn1nnnc1C(CCSC)N1CCC2(CC1)C(=O)NCN2c1ccccc1 (stereo not drawn)	none (no result: TCR activator, Tb PFK inh-1, BCR signal inh, ASM inhibitor)
O=c1[nH]c2ccccc2c(=O)n1-c1cccc(Cl)c1	none
Cc1ccc(N2C(=O)NC(=O)/C(=C/C=C/c3ccco3)C2=O)cc1	Tb PFK inh-1 inconclusive, BCR signal inh inconclusive
C=CCN1C(=O)N/C(=C/c2ccc(C)o2)C1=O	Tb PFK inh-1 16.9µM | Tb PFK KinaseGlo 16.9µM | Tb PFK inh-2 inconclusive
COc1ccc(NC(=O)Nc2ccccc2C(N)=O)cc1	BCR signal inh inconclusive
Cc1ccc(C(=O)O)cc1NC(=S)NC(=O)Cc1ccccc1	Tb PFK inh-1 inconclusive | Tb PFK KinaseGlo inactive | Tb PFK inh-2 inconclusive
